Measurements reported in PubChem BioAssay (NCATS).
Inconclusive results are not listed. A number with no mark means an inactive call. Active and inactive are the calls of the source. Calls come from the whole dose curve; as a rule, active = well fitted inhibition curve with a large enough effect; inconclusive = small, poorly fitted or top-dose-only effect; inactive = flat fitted curve, though single readings scatter.

What follows are molecules tested against Luciferin 4-monooxygenase (Photinus pyralis) (UniProt P08659) (assay: Biochemical firefly luciferase enzyme assay for NPC (AID 624030;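 note: 0% = DMSO and -100% = full luciferase inhibition by PTC124 control; nearly all actives have a fitted effect of over 70% in size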)). Conditions: purified P. pyralis luciferase, luminescence, 5 min; series mostly up to 58.6 µM; activity change, negative = inhibition: at the top concentration.
Luciferin 4-monooxygenase (Photinus pyralis), sequence (P08659 whole entry, looked up): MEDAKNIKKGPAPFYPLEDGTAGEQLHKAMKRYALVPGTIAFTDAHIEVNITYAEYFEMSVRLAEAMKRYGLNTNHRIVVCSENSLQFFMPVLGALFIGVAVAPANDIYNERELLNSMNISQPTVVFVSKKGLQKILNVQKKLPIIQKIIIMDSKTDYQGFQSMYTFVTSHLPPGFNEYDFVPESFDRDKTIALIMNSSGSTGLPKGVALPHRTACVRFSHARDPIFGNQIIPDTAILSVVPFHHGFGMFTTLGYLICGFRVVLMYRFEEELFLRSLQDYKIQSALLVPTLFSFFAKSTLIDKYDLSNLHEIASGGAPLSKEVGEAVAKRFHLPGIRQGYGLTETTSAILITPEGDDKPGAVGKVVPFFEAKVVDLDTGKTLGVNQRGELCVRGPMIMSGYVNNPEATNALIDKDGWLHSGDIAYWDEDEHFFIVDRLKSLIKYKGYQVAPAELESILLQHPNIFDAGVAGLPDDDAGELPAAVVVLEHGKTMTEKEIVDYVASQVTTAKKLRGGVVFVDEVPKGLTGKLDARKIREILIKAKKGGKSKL
Excerpt: Charcot-Marie-Tooth-Association [CMTA] National Center for Advancing Translational Sciences [NCATS] Charcot-Marie-Tooth (CMT) disease was first characterized by Jean-Martin Charcot and Pierre Marie in France and, independently, by Howard Henry Tooth in England in 1886. CMT is one of the most common inherited neurological diseases, affecting approximately 1 in 2,500 Americans. […] The most prevalent type of CMT is known as CMT1A and caused by a duplication of the PMP22 gene which leads to over-expression of this protein. PMP22 is a glycosylated intrinsic membrane protein accounting for 2-5% of the myelin protein content, and its over-expression results in demyelination and subsequently axonal loss. A pair of cellular transcription-based assays was developed in the S16 rat Schwann cell lines (Hai, M., et al., 2002) stably transfected with orthogonal reporters - firefly luciferase (Fluc) and beta-lactamase (beta-Lac) - whose expression is driven by an intronic regulatory element of the PMP22 gene (Jones, E.A., et al., 2011) to recapitulate endogenous expression of PMP22. A comprehensive library of approved drugs, the NCGC Pharmaceutical Collection (Huang, R., et al., 2011), was screened in the cross-validating platform of the orthogonal reporter assays to identify drug modulators inhibitory towards PMP22 expression. A set of counter-screens was devised to address non-specific activity of the library. An ATP-dependent CellTiter-Glo assay (developed by Promega Corp) was utilized to control cell viability. In addition, biochemical Fluc enzyme assay was performed to assess direct inhibition of the Fluc enzymatic activity. References Hai, M., Muja, N., DeVries, G.H., Quarles, R.H. and Patel, P.I. Comparative analysis of Schwann cell lines as model systems for myelin gene transcription studies. J Neurosci Res, 2002. 69(4): pp 497-508 Huang, R., Southall, N., Wang, Y., Yasgar A., Shinn P., Jadhav, A. , Nguyen, D.-T. and Austin, C.P., The NCGC pharmaceutical collection: a comprehensive resource of clinically approved drugs enabling repurposing and chemical genomics. Sci Transl Med, 2011. 3(80): p. 80ps16.
Compounds were transferred to the plates in 23nl, and one microliter/well luciferase enzyme-buffer solution (10 nM P. pyralis luciferase and 50 mM Tris Acetate final concentrations) was dispensed yielding a final reaction volume of […]. Luciferase luminescence was measured by a ViewLux plate reader within 5 minutes of enzyme-buffer addition. The % activity was determined by normalizing to the average readings of PTC124 (a positive control) relative to DMSO (0% Activity). The concentration-effect curves were then classified based on curve quality (r2), response magnitude and degree of measured activity.
`CN[C@@H](CC(C)C)C(=O)N[C@@H]1C(=O)N[C@H](CC(N)=O)C(=O)N[C@@H]2C(=O)N[C@H]3C(=O)N[C@H](C(=O)N[C@H](C(=O)O)c4cc(O)cc(O)c4-c4cc3ccc4O)[C@H](O)c3ccc(c(Cl)c3)Oc3cc2cc(c3O[C@H]2O[C@@H](CO)[C@@H](O)[C@@H](O)[C@@H]2O[C@@H]2C[C@](C)(N)[C@H](O)[C@H](C)O2)Oc2ccc(cc2Cl)[C@@H]1O` was tested, and the “activity change, negative = inhibition” value was 1.62%. `CC(=O)OCC1=C(C(=O)O)N2C(=O)[C@@H](NC(=O)CSc3ccncc3)[C@@H]2SC1` was tested, and the “activity change, negative = inhibition” value was 4.67%. For `CC(C)N1CCN(c2ccc(OC[C@@H]3CO[C@@](Cn4cncn4)(c4ccc(Cl)cc4Cl)O3)cc2)CC1`, the “activity change, negative = inhibition” value was 5.22% [at 24.9 µM]. In the case of `CC1(C)Oc2ccc(C#N)cc2[C@H](N2CCCC2=O)[C@H]1O`, the outcome is reported as “inactive”. In the case of `CN(C)CC/C=C1\c2ccccc2CSc2ccccc21`, the “activity change, negative = inhibition” value is reported as 8.2% [at 24.9 µM]. In the case of `CCn1cc(C(=O)O)c(=O)c2cc(F)c(N3CCN[C@@H](C)C3)c(F)c21`, the outcome is reported as “inactive”. In the case of `N[C@@H](CO)C(=O)NNCc1ccc(O)c(O)c1O`, the “activity change, negative = inhibition” value is reported as -10.9%. With `CO[C@]1(NC(=O)CSCC#N)C(=O)N2C(C(=O)O)=C(CSc3nnnn3C)CS[C@H]21` the “activity change, negative = inhibition” value was -2.98%. `CCN(CC)CC#CCOC(=O)[C@@](O)(c1ccccc1)C1CCCCC1` was tested, and the “activity change, negative = inhibition” value was 1.5%. `C[C@H](NCCc1ccc(O)cc1)[C@@H](O)c1ccc(O)cc1` was tested, and the “activity change, negative = inhibition” value was 2.74%. In the case of `CO/N=C(/C(=O)NC1C(=O)N2C(C(=O)O)=C(CSc3nc(=O)c(O)nn3C)CSC12)c1csc(N)n1` (stereo not given), the “activity change, negative = inhibition” value is reported as -4.21%. `C[C@@H]1c2cccc(O)c2C(O)=C2C(=O)[C@@]3(O)C(O)=C(C(N)=O)C(=O)[C@@H](N(C)C)[C@@H]3[C@@H](O)[C@@H]21` was tested, and the “activity change, negative = inhibition” value was 4.81%. In the case of `C[n+]1ccccc1/C=N\O`, the “activity change, negative = inhibition” value is reported as 0.158% [at 24.9 µM]. In the case of `NC(N)=NC[C@@H]1COC2(CCCCC2)O1`, the “activity change, negative = inhibition” value is reported as 0.269% [at 24.9 µM]. In the case of `C[N+]1(C)CCC[C@@H](OC(=O)C(O)(c2ccccc2)c2ccccc2)C1`, the “activity change, negative = inhibition” value is reported as 0.161% [at 24.9 µM]. For `CC[C@@]12CCCN3CCc4c(n(c5ccccc45)C(=O)C1)[C@H]32`, the “activity change, negative = inhibition” value was 3.15% [at 24.9 µM]. `C[C@@H](CCc1ccccc1)NC[C@H](O)c1ccc(O)c(C(N)=O)c1` was tested, and the “activity change, negative = inhibition” value was 1.76%. In the case of `CC[C@]1(C)CC(=O)NC1=O`, the “activity change, negative = inhibition” value is reported as -0.51%. With `C[C@@H]1CCC[C@H](C)N1NC(=O)c1ccc(Cl)c(S(N)(=O)=O)c1` the “activity change, negative = inhibition” value was 1.68% [at 24.9 µM]. `CCN[C@@H]1C[C@H](C)S(=O)(=O)c2sc(S(N)(=O)=O)cc21` was tested, and the “activity change, negative = inhibition” value was 1.04%. In the case of `CN1[C@@H]2CC[C@H]1CC(OC(=O)[C@@H](O)c1ccccc1)C2` (stereo not given in full), the outcome is reported as “inactive”. `CC[C@H](NC(C)C)[C@H](O)c1ccc(O)c(O)c1` was tested, and the “activity change, negative = inhibition” value was -3.67%. With `CC(=O)N(CC(O)CN(C(C)=O)c1c(I)c(C(=O)NC[C@@H](O)CO)c(I)c(C(=O)NC[C@@H](O)CO)c1I)c1c(I)c(C(=O)NC[C@@H](O)CO)c(I)c(C(=O)NC[C@@H](O)CO)c1I` the “activity change, negative = inhibition” value was -3.03% [at 24.9 µM]. `COCCc1ccc(OC[C@H](O)CNC(C)C)cc1` was tested, and the “activity change, negative = inhibition” value was -0.736%. For `CC12CC[C@@H]3c4ccc(OS(=O)(=O)O)cc4CC[C@H]3C1CCC2=O` (stereo not given in full), the “activity change, negative = inhibition” value was -12.4%. With `C[C@@H](C(=O)O)c1cccc(C(=O)c2ccccc2)c1` the “activity change, negative = inhibition” value was -23.4%. In the case of `CCN1C(=O)N[C@@H](c2ccccc2)C1=O`, the “activity change, negative = inhibition” value is reported as -3.56% [at 24.9 µM]. In the case of `C[C@@H](CN(C)C)CN1c2ccccc2CCc2ccccc21`, the “activity change, negative = inhibition” value is reported as 14.1% [at 24.9 µM]. `CN1CCCC[C@@H]1CCN1c2ccccc2Sc2ccc(S(C)=O)cc21` (stereo not given in full) was tested, and the “activity change, negative = inhibition” value was -1.88%. `O=C(O)/C=C\c1ccc(Cn2ccnc2)cc1` was tested, and the “activity change, negative = inhibition” value was -0.766% [at 24.9 µM]. For `CO/N=C(\C(=O)N[C@@H]1C(=O)N2C(C(=O)O)=C(COC(C)=O)CS[C@@H]12)c1csc(N)n1`, the “activity change, negative = inhibition” value was -4.17%. `CN(C)[C@H]1C(=O)C(C(=O)NCN2CCCC2)=C(O)[C@]2(O)C(=O)C3=C(O)c4c(O)cccc4[C@@](C)(O)[C@H]3C[C@@H]12` was tested, and the “activity change, negative = inhibition” value was -5.04% [at 24.9 µM]. For `C[C@@H]1COc2c(N3CCN(C)CC3)c(F)cc3c(=O)c(C(=O)O)cn1c23`, the “activity change, negative = inhibition” value was 3.07%. `Cn1c(=O)c2c(ncn2C[C@@H](O)CO)n(C)c1=O` was tested, and the “activity change, negative = inhibition” value was 1.63% [at 24.9 µM]. `CN(C)[C@@H]1C(=O)C(C(N)=O)=C(O)[C@]2(O)C(=O)C3=C(O)c4c(O)ccc(Cl)c4[C@H](O)[C@H]3C[C@@H]12` was tested, and the “activity change, negative = inhibition” value was -0.269%. `C[N+](C)(C)CC(O)CC(=O)O` (stereo not given) was tested, and the “activity change, negative = inhibition” value was 2.17%. In the case of `Cc1cc(/C=C\c2ccc3cc(N(C)C)ccc3[n+]2C)c(C)n1-c1ccccc1`, the “activity change, negative = inhibition” value is reported as -13.7% [at 24.9 µM]. In the case of `NC(=O)c1cc[n+](CC2=C(C(=O)O)N3C(=O)[C@@H](NC(=O)[C@H](c4ccccc4)S(=O)(=O)[O-])[C@@H]3SC2)cc1`, the “activity change, negative = inhibition” value is reported as -11.4% [at 24.9 µM]. In the case of `CC(C)NC[C@H](O)c1cc(O)cc(O)c1`, the “activity change, negative = inhibition” value is reported as 1.31%. For `NC(=O)OC[C@H](O)COc1ccc(Cl)cc1`, the “activity change, negative = inhibition” value was -1.47% [at 24.9 µM].
